Consider twelve molecules from ChEMBL document CHEMBL3988442, “University of Dundee, Small-Polar-MMV Screening Library” (2021).

Common to all, as to set-up: scale not given: direction of the effect not stated beside the values
Assay [1] concerns the target Protein translocase subunit SecA (Escherichia coli (strain K12)) (UniProt P10408). In words: Assay to Identify E. coli SecA ATPase Inhibitors. It counts as functional. Particulars: 30 µM.
Assay [2] deals with T1, Ubiquitin-activating enzyme e1, putative (Leishmania donovani (strain BPK282A1)) (UniProt E9BSI1).
T1 sequence (whole entry): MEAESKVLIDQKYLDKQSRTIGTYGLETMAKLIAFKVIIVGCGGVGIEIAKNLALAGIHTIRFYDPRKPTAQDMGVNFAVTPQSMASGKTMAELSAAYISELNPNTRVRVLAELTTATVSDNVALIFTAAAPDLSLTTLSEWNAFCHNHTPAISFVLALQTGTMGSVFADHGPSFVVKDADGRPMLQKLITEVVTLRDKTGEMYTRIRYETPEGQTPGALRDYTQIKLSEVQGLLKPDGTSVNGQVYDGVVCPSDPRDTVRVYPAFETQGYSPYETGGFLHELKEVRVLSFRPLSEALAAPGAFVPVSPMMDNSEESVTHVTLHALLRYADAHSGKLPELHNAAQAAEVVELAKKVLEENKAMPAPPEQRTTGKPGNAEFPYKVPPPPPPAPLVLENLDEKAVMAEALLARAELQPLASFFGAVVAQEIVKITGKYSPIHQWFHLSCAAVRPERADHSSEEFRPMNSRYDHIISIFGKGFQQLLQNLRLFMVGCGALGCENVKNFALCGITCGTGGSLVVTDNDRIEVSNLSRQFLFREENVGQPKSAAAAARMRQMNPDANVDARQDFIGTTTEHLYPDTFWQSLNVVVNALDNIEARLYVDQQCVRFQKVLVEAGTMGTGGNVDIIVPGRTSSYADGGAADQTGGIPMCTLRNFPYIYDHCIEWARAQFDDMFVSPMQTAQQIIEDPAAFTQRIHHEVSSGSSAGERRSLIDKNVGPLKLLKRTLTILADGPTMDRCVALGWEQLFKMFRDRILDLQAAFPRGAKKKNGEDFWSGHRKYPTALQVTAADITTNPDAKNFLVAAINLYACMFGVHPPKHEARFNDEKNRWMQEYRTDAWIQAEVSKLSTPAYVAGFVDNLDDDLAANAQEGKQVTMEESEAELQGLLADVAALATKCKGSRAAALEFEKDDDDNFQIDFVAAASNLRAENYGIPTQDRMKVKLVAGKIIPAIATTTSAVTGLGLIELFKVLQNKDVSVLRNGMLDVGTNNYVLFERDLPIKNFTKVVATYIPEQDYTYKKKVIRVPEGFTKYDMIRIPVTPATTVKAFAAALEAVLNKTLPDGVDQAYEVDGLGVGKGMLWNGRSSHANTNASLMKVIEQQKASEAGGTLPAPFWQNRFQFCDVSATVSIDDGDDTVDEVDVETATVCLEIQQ
Nature of the assay: Leishmania donovani Ubiquitin Activating Enzyme (LdE1). It counts as functional. As to conditions: 30 µM.

Assay [3] addresses Sialic acid-binding Ig-like lectin 9 (Homo sapiens) (UniProt Q9Y336). Nature of the assay: Hs-Siglec9 ALPHAscreen SOP 20170721. Particulars: 10 µM. (In general: Alpha assays give light when donor and acceptor beads are brought close together.)
Assay [4] has as its system Trypanosoma cruzi. In words: Trypanosoma cruzi phosphomannomutase and mannose-1-phosphate guanylyltransferase assay. It counts as functional. As to conditions: 10 µM.
In assay [5] the target is T2, Arginase-2, mitochondrial (Homo sapiens) (UniProt P78540).
T2 sequence (whole entry): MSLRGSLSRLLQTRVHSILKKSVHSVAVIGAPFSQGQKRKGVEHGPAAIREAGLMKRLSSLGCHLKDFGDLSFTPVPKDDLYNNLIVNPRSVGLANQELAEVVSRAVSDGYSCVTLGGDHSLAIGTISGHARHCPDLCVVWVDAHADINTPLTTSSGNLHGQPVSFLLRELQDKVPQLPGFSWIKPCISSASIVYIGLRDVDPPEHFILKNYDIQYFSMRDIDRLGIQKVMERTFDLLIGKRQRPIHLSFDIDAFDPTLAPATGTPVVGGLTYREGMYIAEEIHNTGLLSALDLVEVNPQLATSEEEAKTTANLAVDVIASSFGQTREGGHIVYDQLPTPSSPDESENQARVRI
Nature of the assay: in vitro enzyme assay to detect the production of urea directly proportional to the activity of Arginase II. Note: in the data most compounds retested in dose-response had high values. It counts as functional. As to conditions: 33.3 µM.

Assay [6] has as its target T3, Proteasome subunit beta (Trypanosoma cruzi) (UniProt O96673).
T3 sequence (whole entry): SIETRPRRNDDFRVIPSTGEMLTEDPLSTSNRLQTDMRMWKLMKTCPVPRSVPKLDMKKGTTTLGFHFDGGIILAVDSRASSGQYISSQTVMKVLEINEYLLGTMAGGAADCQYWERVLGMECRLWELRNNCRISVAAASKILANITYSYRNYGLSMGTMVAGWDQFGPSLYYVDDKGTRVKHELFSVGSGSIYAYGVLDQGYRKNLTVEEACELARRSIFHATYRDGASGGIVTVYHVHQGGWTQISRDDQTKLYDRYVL
Nature of the assay: Trypanosoma cruzi proteasome chymotrypsin-like activity (TcProtChymo) assay. Note: in the data most compounds retested in dose-response had high values. It counts as functional. As to conditions: 9.37 µM.

For assay [7], the species on record is Homo sapiens. In words: To identify inhibition of the IFN signalling (Jak-Stat) pathway via expression of an eGFP reporter gene under the control of an IFN-stimulated response element (ISRE) containing MxA promoter. As to conditions: 30 µM. It counts as functional. Background: In a reporter assay the amount or activity of a reporter protein is the signal.
Assay [8] has as its target T4, Tyrosyl-tRNA synthetase, putative (Trypanosoma cruzi (strain CL Brener)) (UniProt Q4DSP6).
T4 sequence (whole entry): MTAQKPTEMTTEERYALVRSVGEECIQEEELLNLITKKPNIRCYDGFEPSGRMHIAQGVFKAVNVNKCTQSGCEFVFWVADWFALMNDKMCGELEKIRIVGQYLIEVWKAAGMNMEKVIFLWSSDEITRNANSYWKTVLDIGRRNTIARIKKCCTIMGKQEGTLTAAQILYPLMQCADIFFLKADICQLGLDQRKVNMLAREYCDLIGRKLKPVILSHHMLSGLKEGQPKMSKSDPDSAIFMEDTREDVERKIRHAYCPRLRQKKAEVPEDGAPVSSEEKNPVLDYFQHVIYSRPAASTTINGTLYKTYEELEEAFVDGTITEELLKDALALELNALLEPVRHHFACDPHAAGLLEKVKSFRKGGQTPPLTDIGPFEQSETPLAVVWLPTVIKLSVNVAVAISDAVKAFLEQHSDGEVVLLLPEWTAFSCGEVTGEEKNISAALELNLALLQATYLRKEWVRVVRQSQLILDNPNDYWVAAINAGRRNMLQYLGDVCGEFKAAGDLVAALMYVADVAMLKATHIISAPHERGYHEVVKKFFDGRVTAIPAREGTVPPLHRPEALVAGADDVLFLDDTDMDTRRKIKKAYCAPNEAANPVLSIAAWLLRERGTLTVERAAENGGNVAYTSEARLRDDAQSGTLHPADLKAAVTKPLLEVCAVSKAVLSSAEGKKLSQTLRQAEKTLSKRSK
In words: Trypanosoma cruzi tyrosyl tRNA synthetase (TcYRS) _High Tyrosine SOP. Note: in the data most compounds retested in dose-response had high values. It counts as functional. As to conditions: 30 µM.

For assay [9], the target named is T4, Tyrosyl-tRNA synthetase, putative (Trypanosoma cruzi (strain CL Brener)). In words: Trypanosoma cruzi tyrosyl tRNA synthetase (TcYRS) SOP. It counts as functional. Particulars: 30 µM.
Assay [10] has as its target Chromo domain-containing protein 1 (Saccharomyces cerevisiae (strain ATCC 204508 / S288c) (Baker's yeast)) (UniProt P32657). In words: ScCHD-1 Enzyme Inhibition Assay. Note: in the data most compounds retested in dose-response had high values. It counts as functional. Particulars: 30 µM.

For part of these data: Results with a measured potency or affinity are listed apart.

Sialic acid-binding Ig-like lectin 9 (Homo sapiens), sequence (Q9Y336 whole entry): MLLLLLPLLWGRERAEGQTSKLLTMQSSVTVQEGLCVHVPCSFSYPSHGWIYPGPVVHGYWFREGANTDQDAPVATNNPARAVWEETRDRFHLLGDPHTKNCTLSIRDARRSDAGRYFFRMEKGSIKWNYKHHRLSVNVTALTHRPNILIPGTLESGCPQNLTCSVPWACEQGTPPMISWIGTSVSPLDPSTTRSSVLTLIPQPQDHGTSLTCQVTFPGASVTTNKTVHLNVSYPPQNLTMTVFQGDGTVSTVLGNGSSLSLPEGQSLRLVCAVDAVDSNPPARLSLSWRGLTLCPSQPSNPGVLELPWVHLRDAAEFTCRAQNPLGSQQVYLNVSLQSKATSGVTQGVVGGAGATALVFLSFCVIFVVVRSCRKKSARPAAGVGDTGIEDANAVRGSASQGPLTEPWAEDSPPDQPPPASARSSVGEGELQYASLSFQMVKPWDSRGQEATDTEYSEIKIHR
Chromo domain-containing protein 1 (Saccharomyces cerevisiae (strain ATCC 204508 / S288c) (Baker's yeast)), sequence (P32657 whole entry, the tested form may be a part): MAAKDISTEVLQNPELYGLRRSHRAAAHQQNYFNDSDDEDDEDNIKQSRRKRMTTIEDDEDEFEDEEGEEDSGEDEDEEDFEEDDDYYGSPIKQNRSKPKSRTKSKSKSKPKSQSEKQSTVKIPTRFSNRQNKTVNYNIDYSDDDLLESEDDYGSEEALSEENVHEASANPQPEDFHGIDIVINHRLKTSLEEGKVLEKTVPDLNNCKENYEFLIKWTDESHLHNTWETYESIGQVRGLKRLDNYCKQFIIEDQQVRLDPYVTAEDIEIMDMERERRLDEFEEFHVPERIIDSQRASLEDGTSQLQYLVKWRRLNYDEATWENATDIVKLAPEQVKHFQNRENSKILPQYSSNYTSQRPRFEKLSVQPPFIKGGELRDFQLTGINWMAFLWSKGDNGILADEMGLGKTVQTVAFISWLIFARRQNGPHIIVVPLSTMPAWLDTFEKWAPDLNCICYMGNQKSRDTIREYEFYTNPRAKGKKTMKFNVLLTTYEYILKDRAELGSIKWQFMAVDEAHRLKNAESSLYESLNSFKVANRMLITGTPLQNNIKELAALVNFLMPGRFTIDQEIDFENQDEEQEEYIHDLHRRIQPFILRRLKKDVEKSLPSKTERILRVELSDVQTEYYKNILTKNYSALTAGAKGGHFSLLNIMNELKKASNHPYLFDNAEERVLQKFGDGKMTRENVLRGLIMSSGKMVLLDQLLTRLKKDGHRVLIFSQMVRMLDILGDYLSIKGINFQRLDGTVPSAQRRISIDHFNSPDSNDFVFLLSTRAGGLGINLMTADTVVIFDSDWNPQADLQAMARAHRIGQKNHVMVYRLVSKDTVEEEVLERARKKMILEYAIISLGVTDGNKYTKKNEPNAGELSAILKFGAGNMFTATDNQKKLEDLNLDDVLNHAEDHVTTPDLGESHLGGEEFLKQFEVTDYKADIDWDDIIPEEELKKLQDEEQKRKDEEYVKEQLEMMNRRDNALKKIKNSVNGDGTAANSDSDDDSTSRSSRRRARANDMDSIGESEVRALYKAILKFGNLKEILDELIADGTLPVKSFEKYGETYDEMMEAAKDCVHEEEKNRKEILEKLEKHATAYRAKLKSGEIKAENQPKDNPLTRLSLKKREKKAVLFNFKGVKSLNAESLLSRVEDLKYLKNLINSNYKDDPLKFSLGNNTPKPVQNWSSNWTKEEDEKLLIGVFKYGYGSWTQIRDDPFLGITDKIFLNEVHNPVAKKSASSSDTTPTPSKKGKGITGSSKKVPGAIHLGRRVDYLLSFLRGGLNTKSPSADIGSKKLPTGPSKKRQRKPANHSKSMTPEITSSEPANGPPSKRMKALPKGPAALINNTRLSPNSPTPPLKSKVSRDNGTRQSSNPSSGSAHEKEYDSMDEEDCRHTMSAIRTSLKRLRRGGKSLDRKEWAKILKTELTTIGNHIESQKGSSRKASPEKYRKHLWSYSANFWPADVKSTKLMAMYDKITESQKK
Protein translocase subunit SecA (Escherichia coli (strain K12)), sequence (P10408 whole entry): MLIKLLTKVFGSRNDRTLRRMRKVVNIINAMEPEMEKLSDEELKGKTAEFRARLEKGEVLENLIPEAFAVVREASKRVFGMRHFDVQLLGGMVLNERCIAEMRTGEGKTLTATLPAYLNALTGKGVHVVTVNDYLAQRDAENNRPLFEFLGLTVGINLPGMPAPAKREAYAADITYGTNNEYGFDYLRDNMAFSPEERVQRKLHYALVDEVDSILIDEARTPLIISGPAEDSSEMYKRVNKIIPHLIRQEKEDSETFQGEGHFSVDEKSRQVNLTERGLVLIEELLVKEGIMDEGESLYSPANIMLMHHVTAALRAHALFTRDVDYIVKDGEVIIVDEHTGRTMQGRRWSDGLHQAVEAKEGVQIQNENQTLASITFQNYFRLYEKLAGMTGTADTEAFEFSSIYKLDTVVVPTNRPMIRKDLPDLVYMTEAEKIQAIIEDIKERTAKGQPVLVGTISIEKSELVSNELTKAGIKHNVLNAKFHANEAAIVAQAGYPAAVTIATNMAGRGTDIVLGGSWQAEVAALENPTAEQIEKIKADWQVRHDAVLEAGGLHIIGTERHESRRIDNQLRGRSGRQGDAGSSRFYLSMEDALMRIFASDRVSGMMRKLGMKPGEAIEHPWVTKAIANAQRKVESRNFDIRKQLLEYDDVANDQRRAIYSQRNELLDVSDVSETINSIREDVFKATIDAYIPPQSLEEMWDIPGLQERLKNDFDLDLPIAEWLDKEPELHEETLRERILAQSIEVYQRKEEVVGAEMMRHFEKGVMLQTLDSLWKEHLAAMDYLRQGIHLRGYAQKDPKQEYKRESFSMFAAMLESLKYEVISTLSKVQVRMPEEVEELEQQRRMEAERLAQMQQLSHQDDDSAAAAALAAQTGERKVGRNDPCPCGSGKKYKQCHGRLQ

With `CC(=O)N1C[C@@H](c2ccsc2)[C@@H]2CN(Cc3cccc(Cl)c3)CC[C@@H]21`, the Percent Effect in assay [1] was -3.63%; in assay [2], 9.33%; in assay [3] it was 5.9%; in assay [4], -1.97%; in assay [5] it was 7.08%; in assay [6] it was 6.9%. Moreover, the Percent Effect in [7] was 56.9%; in assay [8] it was 9.52%; in assay [9] it was 20%; in assay [10] it was -24.3%.
As to `CCCn1[nH]cc/c1=N\C(=O)CN1CCOC(Cn2cc(C)cn2)C1` (stereo not given), the Percent Effect is -8.16% in assay [1]; 5.33% in assay [2]; 3.2% in [3]; 3.61% in assay [4]; 0.444% in assay [5]; 5.85% in assay [6]. Besides, the Percent Effect was -3.75% in assay [7], 2.63% in assay [8], 7.69% in [9] and -5.89% in assay [10].
Consider `CN(C)C(=O)CN1C(=O)CCC12CCN(Cc1cccn1C)CC2`, for which the Percent Effect in assay [1] was -0.209%; in assay [2], -1.3%; in [3] it was 0.456%; in assay [4] it was 3%; in [5] it was -0.913%; in [6], 11.9%. Besides, the Percent Effect was 7.89% in assay [7], 10.6% in assay [8], 20% in assay [9] and -9.53% in [10].
Turning to `N#Cc1ccccc1OCCN1CCn2c(nnc2C2CC2)C1`, the Percent Effect is 1.03% in assay [1]; 2.67% in assay [2]; -0.123% in [3]; -0.602% in assay [4]; -0.444% in assay [5]; 5.85% in assay [6]. Moreover, the Percent Effect in [7] is -1.08%; in assay [8], 2.63%; in [9] it was 2.56%; in [10], -0.472%.
Regarding `c1cnc(N2CCC3(CCN(CC4CC4)CC3)CC2)nc1`, the Percent Effect in assay [1] is -6.61%; in [2] it was 3.9%; in assay [3], -1.99%; in assay [4] it was -2.82%; in assay [5] it was -5.67%; in [6] it was 6.09%. Moreover, the Percent Effect was -6.66% in assay [7], 5.79% in assay [8], 12.8% in assay [9] and -1.89% in assay [10].
For the molecule `O=C1NCC2(CCCN(Cc3ccc(Cl)s3)C2)Oc2ccccc21` (stereo not given), the Percent Effect in assay [1] is -1.75%; in assay [2] it was 20%; in [3], 4.75%; in assay [4] it was 1.18%; in assay [5], -1.33%; in assay [6] it was 10.3%. Moreover, the Percent Effect was 12.7% in [7], 4.23% in assay [8], 20% in assay [9] and -28.8% in assay [10].
As for `COCCN1CCCC1c1nccnc1Nc1nc(C)cs1` (stereo not given), the Percent Effect in assay [1] is -2.72%; in assay [2], 12%; in assay [3] it was 5.33%; in [4], -2.56%; in [5] it was 3.98%; in assay [6], 7.55%. In addition, the Percent Effect was 21.3% in [7], 9.52% in [8], 15% in assay [9] and -24.9% in assay [10].
Consider `COc1ccccc1-c1noc(CN2CCCC2Cn2cccn2)n1` (stereo not given), for which the Percent Effect was -4.25% in assay [1]; -13.3% in assay [2]; 1.74% in assay [3]; 3.01% in [4]; -0.444% in assay [5]; 14.3% in assay [6]. In addition, the Percent Effect in [7] was 1.34%; in assay [8], 1.58%; in assay [9], 0%; in assay [10], -7.06%.
`CCn1ccnc1CN1CCCN(C(=O)c2cccn2C)CC1`: the Percent Effect in [1] was -5.36%; in assay [2], 12.8%; in [3], -19.1%; in assay [4], 14%; in assay [5] it was -2.46%; in assay [6], 8.79%. Also, the Percent Effect is 4.83% in [7], 2.39% in [8], 20.5% in [9] and 31.3% in assay [10].
`CN(C)c1cc(C(=O)N2CCN(S(C)(=O)=O)CC2)ccn1`: the Percent Effect in [1] is -7.92%; in [2], 10.3%; in assay [3], -9.31%; in [4], -5.35%; in [5] it was -2.46%; in assay [6] it was 6.23%. Also, the Percent Effect in assay [7] was 25.7%; in assay [8] it was 4.31%; in [9], 8.43%; in assay [10] it was -0.991%.
`CCn1cc(NC(=O)CCc2ccc3c(c2)OCCCO3)cn1`: the Percent Effect was -5.48% in assay [1]; 15.6% in assay [2]; 6.08% in assay [3]; 4.85% in assay [4]; -6.35% in assay [5]; 2.28% in assay [6]. Further, the Percent Effect in [7] is 0.692%; in assay [8] it was 6.86%; in [9] it was 23.5%; in assay [10], -12.8%.
With `CC(NC(=O)N1CCN(c2ccc(Cl)cc2)CC1)C(=O)N1CCSCC1` (stereo not given), the Percent Effect in assay [1] is -6.05%; in assay [2] it was 8.11%; in [3], 0.915%; in assay [4], -2.04%; in [5] it was 0.35%; in assay [6], 17.8%. The Percent Effect is 13.2% in assay [7], 5.85% in [8], 12.2% in assay [9] and -1.19% in [10].
